Assay outcomes from PubChem.
This is a sample that favours compounds with a hit; in the whole collection about 4% have one here.
D1 antagonist = blocks dopamine activation of the human D1 receptor. P21728. HEK293 TREx D1 cells, calcium flux, dopamine EC80; active compounds read low. activity change, negative = inhibition, % at 10 µM. 3.2% of 360,000 active. AID 504652; in the data active means activity change below about -30%; further: on the % scale 0 is the no-effect control and ±100 the full control effect
Target sequence (P21728 whole entry, looked up): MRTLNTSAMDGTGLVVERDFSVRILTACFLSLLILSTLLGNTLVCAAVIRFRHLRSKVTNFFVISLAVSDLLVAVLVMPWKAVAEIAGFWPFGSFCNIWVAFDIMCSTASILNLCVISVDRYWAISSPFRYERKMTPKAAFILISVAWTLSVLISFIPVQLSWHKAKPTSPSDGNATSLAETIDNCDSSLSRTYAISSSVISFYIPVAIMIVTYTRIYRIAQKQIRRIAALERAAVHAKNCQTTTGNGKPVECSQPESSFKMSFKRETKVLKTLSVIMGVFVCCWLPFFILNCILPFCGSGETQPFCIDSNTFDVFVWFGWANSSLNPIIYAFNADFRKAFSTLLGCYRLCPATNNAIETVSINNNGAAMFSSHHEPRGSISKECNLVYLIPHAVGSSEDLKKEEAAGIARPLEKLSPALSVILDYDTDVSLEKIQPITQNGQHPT
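Allosteric or orthosteric antagonism assessed as attenuation of the calcium response to EC80 dopamine, added 180 s after compound, in induced HEK293 Trex D1 cells loaded with no-wash calcium dye.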
Glioma ERSR ind = ER stress response induction in glioma. AID 602332. U87-MG GRP78 promoter luciferase reporter, 16 h. Potency, µM, without a hit: top-dose activation, hits mostly activators. 0.02% of 420,000 active; active means well fitted activation curve with a large enough effect; further: potency means the concentration at half of the fitted maximal effect; series mostly up to about 76 µM; % of control where 0% means no effect; nearly all actives have a fitted effect of over 35% in size
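ERSR induction read as luciferase luminescence (Bright-Glo, 10 min at room temperature) in stably transfected human U87-MG glioma cells exposed to compounds for 16 h, using GRP78 as sensor.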
TRHR ag = activates the human TRH receptor | 0.18% of 360,000 active | P34981 | TRHR cells, calcium flux fluo-8, FDSS agonist mode | activation, % at 2 µM; further: 0% is about no effect
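Steps: seed TRHR cells overnight; add fluo-8 no-wash Ca dye, RT 30 min–1.5 h; record 10 s baseline; pin-transfer compounds; monitor fluorescence 1 cycle/s for the agonist window. Calcium increases flag candidate agonists.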
D1 potentiator = potentiators of human D1 dopamine receptor. P21728. 0.036% of 360,000 active. HEK293 TREx D1 cells, calcium flux, dopamine EC20 potentiation. potentiation, % at 10 µM; in the data active means potentiation above about 30%; further: 0% is about no effect
TRHR enhancer = TRH receptor (human) allosteric enhancement; P34981; TRHR cells, fluo-8 calcium fluorescence, EC20 TRH enhancement; enhancement, % at 2 µM; 0.66% of 360,000 active; in the data active means enhancement above about 30%; further: 0% is about no effect
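TRHR-expressing cells loaded with fluo-8 calcium dye were read kinetically (ex 480/em 530) during compound addition, then stimulated with an EC20 of TRH (10 nM final). Enhancement of the Gq-mediated intracellular calcium response was scored.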
D1 ag = human D1 receptor agonism; AID 504660; P21728; 1% of 360,000 active; HEK293 T-REx D1 cells, calcium flux, agonist mode; activation, % at 2 µM; further: 0% is about no effect
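Inducible HEK293 T-REx D1 cells, force-coupled to calcium signalling, were plated at 4000 cells/well with tetracycline and held overnight at 30 C. After no-wash calcium dye loading, compound-evoked calcium rise over 180 s flagged agonists.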
Starred values were filed as active, the others as inactive; . = no result shown; ! = repeats disagree. Unless noted, no stated cut-off is given here; in the data, active means activation above about 30%; inactive means the rest.

SMILES	D1 antagonist	Glioma ERSR ind	TRHR ag	D1 potentiator	TRHR enhancer	D1 ag
O=C(Nc1cccc2ncccc12)c1ccc([N+](=O)[O-])o1	-39.2*	-14.7%	0.4	-9.9	19.6	1.8
Cc1cc(C(=O)COC(=O)c2ccc(N)c([N+](=O)[O-])c2)c(C)n1-c1ccc2c(c1)OCO2	-25.1	-1.5%	0.0	-4.0	-4.8	6.8
O=C1CCC(=O)c2ccc3c4c(ccc1c24)CC3	.	-3.4%	.	.	.	.
Cn1c(SCC(=O)NCc2ccco2)nnc1-c1ccccc1	-53.3*	-0.7%	0.4	-8.5	0.1	0.6
O=C(Nc1ccc(N2CCOCC2)cc1)Nc1ccc(Cl)c(Cl)c1	-30.8*	12.7%	1.2	-3.8	-0.8	17.3
COc1cc(CNCCN(C)C)c(Br)cc1OCC(=O)NCc1ccccc1	-33.6*	-3.9%	0.4	-3.5	-0.8	3.4
CN(C(=O)c1cc2n(n1)C(C(F)(F)F)CC(c1ccco1)N2)c1ccccc1 (configuration not stated)	-50.5*	-1.6%	0.8	-5.0	-3.1	-0.4
N#Cc1nc(-c2ccc(OCc3ccccc3)cc2)oc1N1CCC(C(N)=O)CC1	-35.5*	-4.9%	0.7	-5.5	16.7	13.8
OC1(c2cccc(C(F)(F)F)c2)CCN(Cc2nnnn2Cc2ccccc2)CC1	-0.1	-2.8%	0.2	-2.8	0.6	0.7
O=C(Nc1ccccc1N1CCOCC1)c1ccccc1NS(=O)(=O)c1ccc(F)cc1	-86.9*	-3.2%	-0.7	-7.7	-0.5	2.4
COc1cc(OC)c(/C=N/n2c(C3CCCCC3)n[nH]c2=S)c(OC)c1	4.2	-7.7%	-0.4	-1.9	14.5	1.8
CC1=C(C(=O)N2CCOCC2)C(c2ccc(Br)cc2)NC(=S)N1c1ccccc1 (configuration not stated)	-41.7*	1.0%	0.3	-4.8	-0.3	1.0
CCCOC(=O)c1ccc(NC(=O)/C=C/c2cccs2)cc1	-42.7*	-2.6%	2.6	-1.8	-2.5	7.8
CCO/C(C)=N/Oc1cccc(N(C)C)c1	.	-2.5%	.	.	.	.
O=C(Cc1cccs1)NNC(=S)NC(=O)c1ccco1	14.1	-2.4%	0.0	-1.4	-2.1	6.7
CN1CCN(S(=O)(=O)c2ccc(SCCOc3ccc(Cl)cc3)nc2)CC1	-43.8*	-5.3%	1.7	-15.0	16.4	14.3
Cc1ccc(Sc2cc(C)nc(-c3ccccn3)n2)cc1	3.6	11.5%	-0.2	-0.6	32.3*	4.2
COc1ccc(N(CC(=O)Nc2ccc(C)c(C)c2)S(=O)(=O)c2c(C)noc2C)cc1	-41.6*	-3.9%	1.0	-11.7	21.9	4.4
COc1cc(C)c(CN2CCC(Cc3ccccc3)CC2)cc1C	-10.4	-3.1%	0.6	-8.3	5.0	1.1
O=C(NCc1ccc2c(c1)OCO2)c1ccc(Cl)nc1	-5.9	-1.2%	0.7	0.5	2.9	4.1
Cc1ccc(NS(=O)(=O)c2ccc(C(=O)OCC(=O)Nc3cc(C)on3)cc2)cc1	-6.1	-0.8%	1.1	0.1	-0.3	44.3*
S=C(Nc1cccc(Cl)c1)NC1CCCCC1	-33.9*	-4.2%	3.1	-2.1	-9.3	22.2
CCCN(C(=O)Cn1ncc2c(=O)oc3ccccc3c21)c1cccc(C)c1	14.2	-0.6%	-1.0	9.9	0.7	1.3
Nc1ccc2nc(-c3ccccc3)c(-c3ccccc3)nc2c1	0.2	6.6%	32.2*	9.0	18.9	60.7*
C/C=C/c1ccc(OCC(=O)Nc2ccc(OC)c(OC)c2)c(OC)c1	-38.0*	-4.0%	-0.6	-4.0	1.4	4.0
O=C(O)C(Cc1cc(Cl)ccc1Cl)Sc1nc2ccccc2[nH]1 (configuration not stated)	-2.3	-2.8%	-0.1	-3.2	6.4	3.6
CC(C)c1ccc(S(=O)(=O)N2CCN(CCC(=O)Nc3ccc(N(C)C)cc3)CC2)cc1	-80.6*	1.5%	-1.2	-1.8	18.1	-0.2
Cc1nc(C(=O)NNC(=O)c2cccc(Cl)c2)c(C(F)(F)F)o1	4.5	-3.0%	0.2	-3.8	5.3	3.1
CCN(CC)C(=O)c1sc(NC(=O)c2ccc3c(c2)OCO3)c(C#N)c1C	-1.6	-1.6%	0.3	-3.7	2.4	1.7
N#Cc1c(SC(C(=O)O)c2ccccc2)nc2c(c1-c1cccs1)CCCC2 (configuration not stated)	-22.6	-3.5%	-1.0	-4.0	0.6	2.9
